Shown are actives, neighbours in structure and some others; about 0.93% of the full set was active somewhere.
TAR Tat displ: TAR RNA-Tat peptide displacers, HIV-1, primary screen, biochemical, FRET, FAM/TAMRA-labeled Tat | HIV-1 TAR RNA, Tat peptide displacement FRET; hits give high values | z-score (test concentration not listed) | 100,000 tested, 0.6% active | AID 1259389, 2018; active = z-score of 3 or more in at least 2 runs
CDC25B-CDK2 inh: primary biochemical HTRF screen for blockers of M-phase inducer phosphatase 2 binding to CDK2/cyclin A; P30305+P24941; HTRF CDC25B-CDK2/CyclinA binding, anti-His/anti-Flag; hits give high values; z-score (concentration not given with the values); 94,000 tested, 0.72% active; AID 1259370, 2018; in the data active = z-score above about 3.2
Large screens that a line does not name were inactive.

CCOC(=O)c1c(C)oc2c1c(CN1CCCC(C(=O)OCC)C1)c(O)c1ccccc12 (stereo not drawn)	none (no result: TAR Tat displ)
Cc1ccc(C)n1-c1ccc(Cl)c(C(=O)NN)c1	CDC25B-CDK2 inh 19 (no result: TAR Tat displ)
Cc1cc(NC(=O)c2snnc2C)no1	none
CCOC(=O)C1CCCN(c2cc(NCCO)c3c4c(onc24)-c2ccccc2C3=O)C1 (stereo not drawn)	TAR Tat displ 8.8
O=c1cc(-c2cc(O)c(O)c(O)c2)oc2cc(O)cc(O)c12	TAR Tat displ 10.2 (no result: CDC25B-CDK2 inh)
Cc1c(Cl)cccc1Nc1ccccc1C(=O)O	none (no result: CDC25B-CDK2 inh)
O=C(c1ccc(CS(=O)c2ccc(Cl)cc2)o1)N1CCN(c2cccc(Cl)c2)CC1 (stereo not drawn)	none
CC(C)Nc1nn2nnnc2c2ccccc12	none (no result: CDC25B-CDK2 inh)
CN1CCc2nc3sc(C(=O)Nc4cccc(Cl)c4)c(N)c3cc2C1	none
Cc1cc(C)cc(NC(=O)C(C)CS(=O)(=O)c2ccc3c(c2)NC(=O)C(C)S3)c1 (stereo not drawn)	none (no result: CDC25B-CDK2 inh)
Cc1nnc(N2CCN(C(=O)Nc3ccc4c(c3)OCCO4)CC2)c2nn(-c3ccccc3)c(C)c12	none (no result: CDC25B-CDK2 inh)
CCOC(=O)c1c(NC(C)=O)c2c3c(sc2n1CC(=O)NCc1ccco1)CCCC3	TAR Tat displ 14 (no result: CDC25B-CDK2 inh)
COCCCNc1nc2c(S(=O)(=O)c3ccccc3)nnn2c2ccccc12	none
CCCS(=O)(=O)N1CCCc2ccc(NS(=O)(=O)c3ccc(OC)cc3OC)cc21	TAR Tat displ 5.99 (no result: CDC25B-CDK2 inh)
O=c1c(O[C@@H]2O[C@H](CO)[C@@H](O)[C@H](O)[C@H]2O)c(-c2ccc(O)c(O)c2)oc2cc(O)cc(O)c12	TAR Tat displ 28 (no result: CDC25B-CDK2 inh)
Cc1nc(N=Nc2ccc(C(=O)O)cc2)c(COP(=O)(O)O)c(C=O)c1O	none (no result: TAR Tat displ)
CCn1c(SCC(=O)Nc2nnc(C)s2)nnc1-c1cc2ccccc2o1	TAR Tat displ 5.11 (no result: CDC25B-CDK2 inh)
COc1ccc(CN=C2NS(=O)(=O)C(c3ccc(F)cc3)=C2C)cc1	none (no result: CDC25B-CDK2 inh)
O=C(NCc1ccc(F)cc1)N1CCN2CCCCC2C1 (stereo not drawn)	none (no result: CDC25B-CDK2 inh)
CCN1C(=O)C2(c3ccccc31)c1c(oc3cc(C)c(C)cc3c1=O)C(=O)N2CC1CCCO1 (stereo not drawn)	none
CC(=O)N1CCN(CCn2c(C)c3c(=O)n(-c4nc5ccccc5s4)[nH]c3cc2=O)CC1	none
O=S(=O)(c1cccc(F)c1)N1CCN(Cc2ccc3c(c2)OCO3)CC1	none (no result: TAR Tat displ)
C=CCN1C(=S)Nc2cccc[n+]2[B-]1(CCCC)CCCC	CDC25B-CDK2 inh 3.9 (no result: TAR Tat displ)
N#CC1=C2SCN(Cc3ccco3)CN2C(=O)CC1c1cccc2ccccc12 (stereo not drawn)	none
Cc1cc(C)c2c(=O)[nH]c(SCC(=O)c3ccc(O)c(O)c3)nc2n1	TAR Tat displ 30
Cc1nc2ccc(NC(=O)CSc3nnc(-c4cc5ccccc5o4)n3-c3ccccc3)cc2[nH]1	none (no result: CDC25B-CDK2 inh)
Cc1cc(=O)nc2c3ccccc3n(CC(=O)N3CCN(C4CCCCC4)CC3)n12	none
Cc1ccc(S(=O)(=O)Nc2ccc(O)c3cccnc23)cc1	CDC25B-CDK2 inh 8.33
CC(C)Nc1cc(N2CCOCC2)c2noc3c2c1C(=O)c1ccccc1-3	TAR Tat displ 6.2
O=C(NC1CCCCC1)C1CCC(CNc2c(N3CCOCC3)c(=O)c2=O)CC1 (stereo not drawn)	none (no result: TAR Tat displ)
O=C1C[C@@H](c2ccccc2)Oc2cc(O)cc(O)c21	none (no result: CDC25B-CDK2 inh)
O=c1c(N2CCCCC2)csc2ccc(Br)cc12	none (no result: CDC25B-CDK2 inh)
CC1CCCN(c2cc(NCCO)c3c4c(onc24)-c2ccccc2C3=O)C1 (stereo not drawn)	none
CC(=O)Nc1c2n(c3ccc(F)cc13)CC(C)(C(=O)NC1CCCC1)N(c1cc(C)cc(C)c1)C2=O (stereo not drawn)	none (no result: CDC25B-CDK2 inh)
COc1ccc(N2CCN(CCNC(=O)Nc3cc(Cl)c(OC)cc3OC)CC2)cc1	none
COc1cc(-c2oc3cc(O)cc(O)c3c(=O)c2OC[C@@H]2OC(O[C@@H]3O[C@@H](C)[C@H](O)[C@@H](O)[C@H]3O)[C@@H](O)[C@H](O)[C@@H]2O)ccc1O (stereo partly drawn)	none (no result: CDC25B-CDK2 inh)
CCOc1ccc(N2CSC3=C(C#N)C(c4cccs4)CC(=O)N3C2)cc1 (stereo not drawn)	CDC25B-CDK2 inh 4.05
CCN1CCN(C(=O)c2cc3c(s2)-c2ccccc2OC3)CC1	none
Cc1ccc(CNc2nc3nc4c(c(=O)n3[nH]2)CCC4)cc1	none
Cc1cccc(-n2c3c(c(SCc4ccccc4F)nc2=O)CCC3)c1	none
CC(=O)Nc1nonc1-c1nnc(SCC(=O)NC2CCCC2)n1-c1ccccc1	none
COc1cccc(C2CC(=O)N3CN(C4CCCCC4)CSC3=C2C#N)c1 (stereo not drawn)	CDC25B-CDK2 inh 5.3
CCOC(=O)c1c(C)oc2c1c1c(c3ccccc32)OCN(CC2CCCO2)C1 (stereo not drawn)	CDC25B-CDK2 inh 16.7
Cc1ccc(C)n1-c1sccc1C(=O)NN	none (no result: TAR Tat displ)
CCN(CC)C(=O)CSc1nc2nc(C)cc(C)c2c(=O)[nH]1	none (no result: TAR Tat displ)
CCCN(CCC)CCNS(=O)(=O)c1ccc(-c2ccc(=O)[nH]n2)s1	none (no result: CDC25B-CDK2 inh)
O=c1[nH]c(SCc2ccccc2F)nc2c1CCC2	none
O=C(c1cccs1)N1CCN(CCN2C(=O)c3cccc4cccc(c34)C2=O)CC1	CDC25B-CDK2 inh 12
CCN(CC)C(=O)c1sc(NC(=O)c2cc(-c3ccc(C)o3)nc3ccccc23)c(C(N)=O)c1C	TAR Tat displ 8.5
CCCOc1ccc(C2C3=C(CC(C)(C)CC3=O)NC3=C2C(=O)CC(C)(C)C3)cc1	CDC25B-CDK2 inh 16.1
COc1ccc(-c2oc3cc(O[C@H]4O[C@H](CO)[C@@H](O)[C@H](O)[C@H]4O)c(OC)c(O)c3c(=O)c2OC)cc1O	none (no result: CDC25B-CDK2 inh)
Cn1c(=O)c2c(-c3ccc(Br)cc3)n(-c3ccc4c(c3)nc(CO)n4C)cc2n(C)c1=O	CDC25B-CDK2 inh 15
CCOC(=O)c1c(NC(=O)CSc2nc(C)nc3c2CCC3)sc2c1CCC(C)C2 (stereo not drawn)	none
Cc1c(C(=O)O)cc(C(C)(C)C)n1-c1ccc2c(c1)OCCO2	none (no result: TAR Tat displ)
CC(=O)NC1=NN(C(C)=O)C(c2ccc(C)o2)S1 (stereo not drawn)	TAR Tat displ 16
CCOC(=O)/C=C/C(=O)O	none (no result: TAR Tat displ)
O=c1c(O)c(-c2cc(O)c(O)c(O)c2)oc2cc(O)cc(O)c12	TAR Tat displ 38
COc1cc2[nH]c3c(=O)n(CCN4CCCCC4C)cnc3c2cc1OC (stereo not drawn)	TAR Tat displ 6.4
O=C(COc1ccc(Br)cc1)Nc1ccc(-n2cnnn2)cc1	none
NC(=O)c1nc(Nc2ccccc2)sc1NC(=O)c1cc(-c2ccco2)nc2ccccc12	TAR Tat displ 20 (no result: CDC25B-CDK2 inh)
COc1ccc(CNc2nc3ccccc3c3nc(CCn4c(C)nc5ccccc54)nn23)cc1	none
COc1ccccc1-c1cc(C(=O)O)c2ccccc2n1	none
COc1ccc(-c2cccc(NS(=O)(=O)c3cccnc3)c2)nn1	none (no result: CDC25B-CDK2 inh)
CC1=C(c2ccccc2)S(=O)(=O)NC1=NCCCN1CCN(C2CCCCC2)CC1	none
CC(C)(C)n1cnc2cc(NCc3ccco3)ccc21	none
Cc1csc(NC(=O)CSc2nc(=O)n(Cc3cccnc3)c3c2CCC3)n1	none (no result: CDC25B-CDK2 inh)
Cc1ccc(NS(=O)(=O)c2cc(-c3onc(C)c3C)ccc2C)cc1	none (no result: CDC25B-CDK2 inh)
Cc1cccc(Nc2nn3c(=O)c4cc5c(cc4nc3s2)OCO5)c1	TAR Tat displ 13 (no result: CDC25B-CDK2 inh)
COc1ccccc1-n1cnc2cc(Nc3nnc(C)c4ccccc34)ccc21	none
CC(C)C(=O)N(c1ccc2oc(=O)sc2c1)S(=O)(=O)c1cccs1	none
COc1ccc(NC(=O)NC(C)c2c(-n3cccc3)sc3c2CCCC3)cc1OC (stereo not drawn)	CDC25B-CDK2 inh 11
COC(=O)c1sc2ccccc2c1Cl	none
O=C(Cn1cnc2c(nc3n2CCCCC3)c1=O)Nc1ccc(F)cc1F	none (no result: CDC25B-CDK2 inh)
COc1ccc(C(=O)CSc2ccc(-c3cccs3)nn2)cc1	none (no result: CDC25B-CDK2 inh)
Oc1cc(O)c2c(c1)O[C@H](c1ccc(O)c(O)c1)[C@@H](O)C2	none

High-throughput results: PubChem, Center for Chemical Genomics, University of Michigan
